Assay results from PubChem BioAssay AID652039 (The Scripps Research Institute Molecular Screening Center, 2013).
Screen size: about 370,000 compounds; about 3,300 (0.89%) were called active.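 Rule for the calls: active = activation above the mean of all tested compounds plus 3 SD, computed per campaign excluding outliers beyond control limits (cut at about 13% in these data); inactive = the rest.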 Many of the other results were omitted from the sample, so actives are more common in it than they were.

What follows are compounds tested against Kallikrein-7 (Homo sapiens) (UniProt P49862) (assay: activation of human kallikrein-7 proenzyme – biochemical, fluorescence intensity, primary screen (AID 652039)). Conditions: purified proKLK7, EDANS-DABCYL substrate fluorescence; at 7 µM; hits give high values; 100% is mature enzyme control, 0% vehicle.
Chain of Kallikrein-7 (Homo sapiens) (P49862 whole entry, looked up): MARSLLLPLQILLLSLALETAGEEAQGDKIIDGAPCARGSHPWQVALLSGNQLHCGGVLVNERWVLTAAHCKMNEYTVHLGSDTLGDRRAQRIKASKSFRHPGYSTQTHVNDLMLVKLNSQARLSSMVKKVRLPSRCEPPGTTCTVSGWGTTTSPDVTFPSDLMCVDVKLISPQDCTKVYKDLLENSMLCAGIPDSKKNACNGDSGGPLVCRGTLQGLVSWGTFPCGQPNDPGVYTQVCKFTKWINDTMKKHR

| SMILES | activation |
| --- | --- |
| O=C(NCC1COc2ccccc2O1)c1ccc(NC(=O)c2cc(F)ccc2F)cc1 (centres undefined) | 1.38% (inactive) |
| COc1ccccc1-n1c(C)nc2cc(C(=O)NCc3ccc4c(c3)OCO4)ccc21 | 0.53% (inactive) |
| Cc1cc(C)c2c(NC(=O)C3CC3)nn(C)c2n1 | -0.27% (inactive) |
| Cc1oc2nc(SCC(=O)Nc3ccc(S(N)(=O)=O)cc3)nc(NC(=O)c3ccccc3)c2c1C | 16.3% (active) |
| C=CCOC/C=C/C#CCN(CC=C)Cc1ccc(OC)cc1OC | 0.82% (inactive) |
| COc1ccc(CCNC(=O)Nc2ccc3c(c2)c(=O)n(C)n3C)cc1OC | 33.7% (active) |
| COc1ccc(-n2c(COc3ccccc3)nnc2SCC(=O)Nc2ccc3c(c2)OCO3)cc1 | 0.59% (inactive) |
| COC(=O)[C@@]12CCCCC=C1N(CCc1ccc(Cl)cc1)C(=O)[C@H]2CC(=O)NCc1ccc(OC)c(OC)c1 | -0.01% (inactive) |
| COc1ccc(C(=O)N2CCCN(C)CC2)c(OC)c1 | -0.04% (inactive) |
| COC(=O)C1=CN(C)C=C(C(=O)OC)C1c1ccc(Cl)cc1Cl | 0.08% (inactive) |
| Cc1ccc(Cn2cc(CN3[C@@H](C)COc4cc(Br)ccc4S3(=O)=O)nn2)cc1 | 0.74% (inactive) |
| COCc1cc(=O)oc2cc(NS(=O)(=O)c3ccc(C)cc3)ccc12 | 15.2% (active) |
| Cc1ccc(C2Nc3ccccc3C(=O)N2CCN2CCNC2=O)cc1 (centres undefined) | 39.3% (active) |
| CNc1nc(SC)nc(N(C#N)CC(=O)OC)n1 | -0.23% (inactive) |
| CCc1cc(=O)oc2cc(C)cc(OC(C)C(=O)O)c12 (centres undefined) | 3.59% (inactive) |
| COc1ccc(CSc2nnc(SCC(=O)Nc3ccccc3C(F)(F)F)s2)cc1 | 0.45% (inactive) |
| COc1cccc2cc(C(=O)N3CCN(C(=O)c4ccccc4)CC3)c(=O)oc12 | -0.14% (inactive) |
| COc1cccc(CNC(=O)CNS(=O)(=O)c2ccc3nc(C)sc3c2)c1OC | 0.09% (inactive) |
| CCCN1CCN(C(=O)Cn2ncc3ccccc32)CC1 | -0.42% (inactive) |
| COC(=O)Cc1cc(=O)oc2c(C)c(O)ccc12 | 66% (active) |
| COc1cc(C(=O)OC2CCOC2=O)c([N+](=O)[O-])cc1OC (centres undefined) | -0.39% (inactive) |
| COc1ccc(CNC(=O)COC(=O)C(CCSC)N2C(=O)c3ccccc3C2=O)cc1 (centres undefined) | 0.41% (inactive) |
| CCCCN(CC)CCNC(=O)CCNC(=O)Cn1ccc2ccccc2c1=O | -0.2% (inactive) |
| COc1nc(N=C(N)N)nc2c(C)cccc12 | 22.7% (active) |
| Cc1cccn2c(=O)c3cc(C#N)c(=O)n(CCCN4CCOCC4)c3nc12 | 39.9% (active) |
| CCOC(=O)c1oc2c(CN3CCN(C)CC3)c(O)ccc2c(=O)c1-c1ccc(Br)cc1 | 0.69% (inactive) |
| COC(=O)[C@]12C[C@H](CC(=O)NCc3ccccc3)C(=O)N(CCC3=CCCCC3)C1=C[C@H](C(C)C)O[C@@H]2C1CC1 | 0.56% (inactive) |

| SMILES | activation |
| --- | --- |
| Cc1cccc(NC(=O)/C=C/c2ccc3c(c2)OCO3)n1 | 6.43% (inactive) |
| CC(C)(C)Nc1c(-c2cccs2)nc2ccccn12 | 27% (active) |
| Cc1ccc(S(=O)(=O)N2CCN(C(=O)c3ccccc3-c3nc4ccccc4s3)CC2)c(C)c1 | -0.15% (inactive) |
| NS(=O)(=O)c1ccc(NC(=O)/C=C/c2ccccc2Cl)cc1 | 3.16% (inactive) |
| COc1ccccc1C(=O)Nn1c(-c2cccs2)nc2ccccc2c1=O | -0.4% (inactive) |
| C=C(C)C#CC(Cc1ccccc1)N(CC1CC1)/C(N)=N/C(=O)OCc1ccccc1 (centres undefined) | -0.43% (inactive) |
| C/C(=N\NC(=O)CNc1cccc2ccccc12)c1ccc(Br)s1 | 2.95% (inactive) |
| CC(=O)N1CCN(Cc2cc(=O)oc3cc(C)ccc23)CC1 | 0.22% (inactive) |
| O=C(Nc1nncs1)c1cccc(S(=O)(=O)N2CCCCC2)c1 | 0.4% (inactive) |
| C[C@@H]1ON(C)[C@H]2C[C@H]3c4[nH]c5cccc(-c6ccc7c(c6)OCO7)c5c4CCN3C[C@@H]12 | 0.38% (inactive) |
| Cc1c(NC(=O)C(C)OC(=O)c2ccccc2O)c(=O)n(-c2ccccc2)n1C (centres undefined) | 1.12% (inactive) |
| CCCc1cc(=O)oc2c(C)c(OC(C)C(=O)NCC(O)c3ccccc3)ccc12 (centres undefined) | -0.01% (inactive) |
| COc1ccccc1CNC(=O)COC(=O)CNS(=O)(=O)c1ccc(NC(C)=O)cc1 | -0.12% (inactive) |
| CCCCOCCCNC(=O)C[C@H]1C[C@@]2(C(=O)OC)C(=C[C@H](COCc3ccccc3)O[C@@H]2C)N(Cc2cccc3ccccc23)C1=O | -0.35% (inactive) |
| O=C(CCCCCN1C(=O)C2C3C=CC(C3)C2C1=O)Nc1ccccn1 (centres undefined) | 0.09% (inactive) |
| COc1ccc2c(c1)CN1CN(CCc3ccccc3)S(=O)(=O)CC21 (centres undefined) | -0.32% (inactive) |
| CC(=O)Nc1nc2ncccn2c1-c1ccc(C(F)(F)F)cc1 | 17.7% (active) |
| CN(c1ccc2nc3ccccc3c(=O)n2n1)C1CCCCC1 | 0.7% (inactive) |
| Cc1ccc(OCc2nnc(NC(=O)OCC(C)C)s2)cc1 | -0.08% (inactive) |
| O=C(Nc1ccccc1)N1CCN(Cc2nc3ccccc3c(=O)[nH]2)CC1 | 0.5% (inactive) |
| CCC(CO)Nc1cccc2c1S(=O)(=O)N(Cc1cn(Cc3ccccc3C(F)(F)F)nn1)Cc1ccccc1O2 (centres undefined) | 0.4% (inactive) |
| O=c1c(-c2ccccc2)coc2c(CN3CCOCC3)c(O)ccc12 | 45.3% (active) |
| Cc1cc2oc3ccc(NCCC4CCCN4C)cc3c(=O)c2cc1C (centres undefined) | 0.31% (inactive) |
| COC(=O)[C@]12C[C@H](CC(=O)N3CCN(C(=O)C4CC4)CC3)C(=O)N(CCC3=CCCCC3)C1=C[C@H](C(C)C)O[C@@H]2C1CC1 | 0.25% (inactive) |
| CCOc1ccc(-n2c(SCC(=O)Nc3cc(C)c(NC(=O)c4ccccc4)cc3OC)nnc2-c2cccc(Cl)c2)cc1 | 4.85% (inactive) |
| COc1ccc(C2CC(c3cccs3)Nc3nnnn32)cc1 (centres undefined) | 0.65% (inactive) |
| CCOC(=O)c1cc(-c2ccc(Cl)s2)nc2c1c(C)nn2C | -3.83% (inactive) |

| SMILES | activation |
| --- | --- |
| CC(C)(C)OC(=O)c1c(N)n(CCCN2CCCC2=O)c2nc3ccccc3nc12 | 62.5% (active) |
| Cc1ccc(-c2noc(-c3ccccc3C(=O)NCC3CCCO3)n2)cc1 (centres undefined) | 0.54% (inactive) |
| Cc1ccc(NC(=O)c2cc(C)nn2-c2ccccc2)c(C)c1 | 0.15% (inactive) |
| CCOc1ccc(N2C(=O)CC(N(O)c3ccccc3)C2=O)cc1 (centres undefined) | 95.9% (active) |
| COc1ccc(-c2cc3n(n2)CCc2nc4ccccc4n2-3)cc1 | 0.02% (inactive) |
| Cc1cc(=O)oc2c3c(cc(OCC(=O)N[C@H](C(=O)O)c4ccccc4)c12)OC(C)(C)CC3 | 47.5% (active) |
| Cc1cc2c(nc1C)CCCN2C | 38.3% (active) |
| Cc1ccc(OCC(=O)Nc2ccc3oc(=O)ccc3c2)cc1C | 0.37% (inactive) |
| CCCCCCc1cc2cc(-c3nnc(-c4cccc(OC)c4)o3)c(=O)oc2cc1O | -1.12% (inactive) |
| CCCCCn1c(=O)c(C(=O)OCC)c(Cl)c2ccccc21 | 27.6% (active) |
| COC(=O)C[C@H]1CC[C@H]2[C@H](COc3ccc(NC(=O)C4CC4)cc3C(=O)N2C)O1 | -0.05% (inactive) |
| COC(=O)[C@]12C[C@H](CC(=O)NCCCN3CCCC3=O)C(=O)N(CCc3ccc(OC)c(OC)c3)C1=C[C@H](COCc1ccccc1)O[C@@H]2C | -0.02% (inactive) |
| Cc1cc(C)c2c(n1)nn1c(-n3ccnc3)cc(C)nc21 | 15.7% (active) |
| Cn1cccc1C(=O)NC(=O)COC(=O)Cc1coc2ccc3ccccc3c12 | -3.37% (inactive) |
| COC(=O)c1ccccc1Oc1c(F)c(F)nc(N2CCOCC2)c1F | 0.34% (inactive) |
| COC(=O)C1CN(CC(C)C)CCS(=O)(=O)N1Cc1ccc(F)cc1 (centres undefined) | 0.05% (inactive) |
| CCN1CCN(C(=O)c2cc3cc4ccc(OC)cc4nc3s2)CC1 | 68.7% (active) |
| COc1ccc(C#CCNCc2ccc(OC)cc2OC)cc1 | 0.52% (inactive) |
| COC(=O)[C@]12C[C@H](CC(=O)NCc3ccccc3)C(=O)N(CCc3ccc(OC)c(OC)c3)C1=C[C@H](C(C)(C)C)O[C@@H]2C | 0.13% (inactive) |
| COc1ccc2c(c1)CCc1c(C(=O)N3CCCC3)noc1-2 | 0.01% (inactive) |
| NC(N)=Nc1nc2ccc(Br)cc2c(=O)[nH]1 | -0.15% (inactive) |
| COC(=O)C1=C(C)OC(N)=C(C#N)C1c1cc(OC)ccc1OC (centres undefined) | 30.7% (active) |
| CC(C)N1CCCCC(NC(=O)c2ccc3ccccc3c2)C1=O (centres undefined) | 0.11% (inactive) |
| CC(NCc1ccco1)C(=O)N1CCCCC1 (centres undefined) | 0.56% (inactive) |
| C[C@H](C(=O)N(C)c1ccccc1)[C@@H](O)c1ccc(Cl)cc1 | 0.11% (inactive) |
